Experimental data: the supplement of paper PMC4466140

Legend:
Assay in all cases: SPOT peptide array binding signal intensity (averaged, normalized) (arbitrary units (background-subtracted, floor 0; scale differs between SH3 domains)); higher = stronger binding of the SH3 domain to the peptide
[1] = target: CaNbp2
How it was run: (§1)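 Peptides were synthetic 15-mers on cellulose membranes, with every cysteine replaced by serine. They were incubated overnight at 4°C with GST-SH3 domains from four yeast species at 10 μg/ml in TBS-based blocking buffer. Binding signal, the replicate-averaged normalized and background-subtracted spot intensity, is in arbitrary units that differ between domains.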

[2] = target: CaRvs167
How it was run: as §1

[3] = target: CaRvs167-3
How it was run: as §1

[4] = target: CaSho1
How it was run: as §1

[5] = target: CaSla1-D1-D2
How it was run: as §1

[6] = target: CaSla1-D3
How it was run: as §1

[7] = target: ScAbp1
How it was run: as §1

[8] = target: ScBbc1
How it was run: as §1

[9] = target: ScBem1-D1
How it was run: as §1

[10] = target: ScBzz1-D1
How it was run: as §1

[11] = target: ScBzz1-D2
How it was run: as §1

[12] = target: ScCyk3
How it was run: as §1

[13] = target: ScFus1
How it was run: as §1

[14] = target: ScHof1
How it was run: as §1

[15] = target: ScHse1
How it was run: as §1

[16] = target: ScLsb1
How it was run: as §1

[17] = target: ScLsb2
How it was run: as §1

[18] = target: ScLsb3
How it was run: as §1

[19] = target: ScLsb4
How it was run: as §1

[20] = target: ScMyo3
How it was run: as §1

[21] = target: ScMyo5
How it was run: as §1

[22] = target: ScNbp2
How it was run: as §1

[23] = target: ScPex13
How it was run: as §1

[24] = target: ScRvs167
How it was run: as §1

[25] = target: ScSho1
How it was run: as §1

[26] = target: ScSla1-D1-D2
How it was run: as §1

[27] = target: ScSla1-D3
How it was run: as §1

[28] = target: SpAbp1-D1
How it was run: as §1

[29] = target: SpBbc1
How it was run: as §1

[30] = target: SpBzz1-D1
How it was run: as §1

[31] = target: SpBzz1-D2
How it was run: as §1

[32] = target: SpCyk3
How it was run: as §1

[33] = target: SpHof1
How it was run: as §1

[34] = target: SpHof1-2
How it was run: as §1

[35] = target: SpHof1-3
How it was run: as §1

[36] = target: SpHse1
How it was run: as §1

[37] = target: SpLsb1
How it was run: as §1

[38] = target: SpLsb4
How it was run: as §1

[39] = target: SpMyo1
How it was run: as §1

[40] = target: SpNbp2
How it was run: as §1

[41] = target: SpPex13
How it was run: as §1

[42] = target: SpRvs167
How it was run: as §1

[43] = target: SpSla1-D1-D2
How it was run: as §1

[44] = target: SpSla1-D3
How it was run: as §1

[45] = target: AgAbp1
How it was run: as §1

[46] = target: AgBbc1
How it was run: as §1

[47] = target: AgBem1-D1
How it was run: as §1

[48] = target: AgBzz1-D1
How it was run: as §1

[49] = target: AgBzz1-D2
How it was run: as §1

[50] = target: AgCyk3
How it was run: as §1

[51] = target: AgFus1
How it was run: as §1

[52] = target: AgHof1
How it was run: as §1

[53] = target: AgHse1
How it was run: as §1

[54] = target: AgLsb1
How it was run: as §1

[55] = target: AgLsb4
How it was run: as §1

[56] = target: AgMyo5
How it was run: as §1

[57] = target: AgNbp2
How it was run: as §1

[58] = target: AgRvs167
How it was run: as §1

[59] = target: AgSho1
How it was run: as §1

[60] = target: AgSla1-D1-D2
How it was run: as §1

[61] = target: AgSla1-D3
How it was run: as §1

[62] = target: CaAbp1-D1
How it was run: as §1

[63] = target: CaAbp1-D2
How it was run: as §1

[64] = target: CaBbc1
How it was run: as §1

[65] = target: CaBem1-D1
How it was run: as §1

[66] = target: CaBzz1-D1
How it was run: as §1

[67] = target: CaBzz1-D2
How it was run: as §1

[68] = target: CaCyk3
How it was run: as §1

[69] = target: CaFus1
How it was run: as §1

[70] = target: CaHof1
How it was run: as §1

[71] = target: CaHse1
How it was run: as §1

[72] = target: CaLsb1
How it was run: as §1

[73] = target: CaLsb4
How it was run: as §1

[74] = target: CaMyo5
How it was run: as §1

TSIEIPKRSPLRFTS
SPOT peptide array binding signal intensity [1]: 61 | SPOT peptide array binding signal intensity [2]: 2 | SPOT peptide array binding signal intensity [3]: ≤ 0 | SPOT peptide array binding signal intensity [4]: 6 | SPOT peptide array binding signal intensity [5]: 83 | SPOT peptide array binding signal intensity [6]: ≤ 0 | SPOT peptide array binding signal intensity [7]: 21 | SPOT peptide array binding signal intensity [8]: 5 | SPOT peptide array binding signal intensity [9]: ≤ 0 | SPOT peptide array binding signal intensity [10]: 4.5 | SPOT peptide array binding signal intensity [11]: 1 | SPOT peptide array binding signal intensity [12]: 3 | SPOT peptide array binding signal intensity [13]: ≤ 0 | SPOT peptide array binding signal intensity [14]: 0.5 | SPOT peptide array binding signal intensity [15]: 20.5 | SPOT peptide array binding signal intensity [16]: ≤ 0 | SPOT peptide array binding signal intensity [17]: ≤ 0 | SPOT peptide array binding signal intensity [18]: 252 | SPOT peptide array binding signal intensity [19]: ≤ 0 | SPOT peptide array binding signal intensity [20]: 11.5 | SPOT peptide array binding signal intensity [21]: 2 | SPOT peptide array binding signal intensity [22]: 2 | SPOT peptide array binding signal intensity [23]: 2 | SPOT peptide array binding signal intensity [24]: 101 | SPOT peptide array binding signal intensity [25]: 0.5 | SPOT peptide array binding signal intensity [26]: ≤ 0 | SPOT peptide array binding signal intensity [27]: 30.2 | SPOT peptide array binding signal intensity [28]: 206 | SPOT peptide array binding signal intensity [29]: ≤ 0 | SPOT peptide array binding signal intensity [30]: 162 | SPOT peptide array binding signal intensity [31]: ≤ 0 | SPOT peptide array binding signal intensity [32]: 2 | SPOT peptide array binding signal intensity [33]: 73 | SPOT peptide array binding signal intensity [34]: 8.75 | SPOT peptide array binding signal intensity [35]: 25.5 | SPOT peptide array binding signal intensity [36]: 76.8 | SPOT peptide array binding signal intensity [37]: ≤ 0 | SPOT peptide array binding signal intensity [38]: 376 | SPOT peptide array binding signal intensity [39]: 12.5 | SPOT peptide array binding signal intensity [40]: ≤ 0 | SPOT peptide array binding signal intensity [41]: ≤ 0 | SPOT peptide array binding signal intensity [42]: 94 | SPOT peptide array binding signal intensity [43]: 1 | SPOT peptide array binding signal intensity [44]: ≤ 0

LKHGWKPLRPIKLIS
SPOT peptide array binding signal intensity [45]: 1400 | SPOT peptide array binding signal intensity [46]: 72.8 | SPOT peptide array binding signal intensity [47]: 12 | SPOT peptide array binding signal intensity [48]: 31 | SPOT peptide array binding signal intensity [49]: ≤ 0 | SPOT peptide array binding signal intensity [50]: ≤ 0 | SPOT peptide array binding signal intensity [51]: 141 | SPOT peptide array binding signal intensity [52]: 21.5 | SPOT peptide array binding signal intensity [53]: 252 | SPOT peptide array binding signal intensity [54]: ≤ 0 | SPOT peptide array binding signal intensity [55]: ≤ 0 | SPOT peptide array binding signal intensity [56]: ≤ 0 | SPOT peptide array binding signal intensity [57]: 41 | SPOT peptide array binding signal intensity [58]: 5.33 | SPOT peptide array binding signal intensity [59]: 32 | SPOT peptide array binding signal intensity [60]: 206 | SPOT peptide array binding signal intensity [61]: 3.5 | SPOT peptide array binding signal intensity [62]: 398 | SPOT peptide array binding signal intensity [63]: 1860 | SPOT peptide array binding signal intensity [64]: 364 | SPOT peptide array binding signal intensity [65]: 23 | SPOT peptide array binding signal intensity [66]: ≤ 0 | SPOT peptide array binding signal intensity [67]: 46.5 | SPOT peptide array binding signal intensity [68]: 7 | SPOT peptide array binding signal intensity [69]: 850 | SPOT peptide array binding signal intensity [70]: ≤ 0 | SPOT peptide array binding signal intensity [71]: 193 | SPOT peptide array binding signal intensity [72]: ≤ 0 | SPOT peptide array binding signal intensity [73]: 176 | SPOT peptide array binding signal intensity [74]: ≤ 0 | SPOT peptide array binding signal intensity [1]: 252 | SPOT peptide array binding signal intensity [2]: 14.8 | SPOT peptide array binding signal intensity [3]: 24.8 | SPOT peptide array binding signal intensity [4]: 201 | SPOT peptide array binding signal intensity [5]: 27.5 | SPOT peptide array binding signal intensity [6]: 10 | SPOT peptide array binding signal intensity [7]: 296 | SPOT peptide array binding signal intensity [8]: 9.75 | SPOT peptide array binding signal intensity [9]: 9 | SPOT peptide array binding signal intensity [10]: 6.5 | SPOT peptide array binding signal intensity [11]: 20 | SPOT peptide array binding signal intensity [12]: 10 | SPOT peptide array binding signal intensity [13]: 50 | SPOT peptide array binding signal intensity [14]: ≤ 0 | SPOT peptide array binding signal intensity [15]: 478 | SPOT peptide array binding signal intensity [16]: 16.5 | SPOT peptide array binding signal intensity [17]: ≤ 0 | SPOT peptide array binding signal intensity [18]: 527 | SPOT peptide array binding signal intensity [19]: 4 | SPOT peptide array binding signal intensity [20]: ≤ 0 | SPOT peptide array binding signal intensity [21]: ≤ 0 | SPOT peptide array binding signal intensity [22]: 550 | SPOT peptide array binding signal intensity [23]: 37.5 | SPOT peptide array binding signal intensity [24]: ≤ 0 | SPOT peptide array binding signal intensity [25]: 1040 | SPOT peptide array binding signal intensity [26]: 50 | SPOT peptide array binding signal intensity [27]: 6.5 | SPOT peptide array binding signal intensity [28]: 166 | SPOT peptide array binding signal intensity [29]: 0.75 | SPOT peptide array binding signal intensity [30]: 362 | SPOT peptide array binding signal intensity [31]: 0.5 | SPOT peptide array binding signal intensity [32]: ≤ 0 | SPOT peptide array binding signal intensity [33]: 93 | SPOT peptide array binding signal intensity [34]: 18.8 | SPOT peptide array binding signal intensity [35]: 445 | SPOT peptide array binding signal intensity [36]: 294 | SPOT peptide array binding signal intensity [37]: ≤ 0 | SPOT peptide array binding signal intensity [38]: 161 | SPOT peptide array binding signal intensity [39]: ≤ 0 | SPOT peptide array binding signal intensity [40]: 246 | SPOT peptide array binding signal intensity [41]: 8 | SPOT peptide array binding signal intensity [42]: 7.5 | SPOT peptide array binding signal intensity [43]: ≤ 0 | SPOT peptide array binding signal intensity [44]: ≤ 0
